Some test systems named below: SR leukemia; RPMI-8226 leukemia; OVCAR-8 ovarian; OVCAR-5 ovarian; OVCAR-4 ovarian; SK-OV-3 ovarian; IGROV1 ovarian; OVCAR-3 ovarian; NCI/ADR-RES ovarian; T-47D breast; BT-549 breast; MDA-MB-435 melanoma; MCF7 breast; HCT-116 colon; HCC-2998 colon; KM12 colon; MDA-MB-468 breast.
Assay in all cases: NCI-60 one-dose screen, 48 h (100 = growth as untreated, 0 = no growth, -100 = all killed)
What all share (conditions): 10 µM unless noted

About 83,000 compounds went through this panel and 20% of them were active in at least one assay; those are over-represented in the sample as a whole.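 In brief: 96-well plates, 48 h treatment, single concentration, percent growth endpoint.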 Values without a mark were called inactive. Calls of active or inactive are those of the source. The calls were made as follows: active = growth percent below 10; inactive = the rest.

Consider `COc1cc(-c2ccc(/C=N/NC(=O)c3[nH]c4ccc(Br)cc4c3-c3ccccc3)s2)cc(OC)c1OC`, for which the growth in the test with SR leukemia was 79%; in the test on RPMI-8226 leukemia, 61.1%; with OVCAR-8 ovarian, 80.7%; with OVCAR-5 ovarian, 101%; in the test on OVCAR-4 ovarian, 93.7%; in the test on SK-OV-3 ovarian, 99.6%. For the same molecule, the growth with IGROV1 ovarian is 95.6%; with OVCAR-3 ovarian, 107%; in the test with NCI/ADR-RES ovarian it was 71.7%; in the test on T-47D breast it was 73.9%; with BT-549 breast it was 85.9%; in the test on MDA-MB-435 melanoma, 92.2%. Besides, the growth in the test on MCF7 breast was 72.1%; in the test with HCT-116 colon it was 68.2%; in the test on HCC-2998 colon, 101%; with KM12 colon, 82.3%; with MDA-MB-468 breast it was 96.7%.

Regarding `COc1cccc(-c2c(C#N)c(-c3ccc(Cl)cc3)nc3n[nH]c(-c4ccc(Cl)cc4)c23)c1`, the growth in the test on SR leukemia was 16.3%; with RPMI-8226 leukemia it was 7.25% (active); in the test with OVCAR-8 ovarian it was 48.3%; in the test with OVCAR-5 ovarian, 69%; with OVCAR-4 ovarian, 26.5%; in the test with SK-OV-3 ovarian, 43.9%. In addition, the growth is 65.2% in the test with IGROV1 ovarian; 58% with OVCAR-3 ovarian; 59.3% in the test with NCI/ADR-RES ovarian; 9.68% (active) in the test with T-47D breast; 44% with BT-549 breast; 46% in the test on MDA-MB-435 melanoma. Also, the growth in the test with MCF7 breast was 36.2%; with HCT-116 colon it was 20.6%; in the test with HCC-2998 colon, 56.6%; with KM12 colon, 32.5%; in the test with MDA-MB-468 breast it was 61%.

Regarding `CCOc1ccc(-c2c(C#N)c(-c3ccc(Cl)cc3)nc3n[nH]c(-c4ccc(Cl)cc4)c23)cc1OC`, the growth in the test on SR leukemia is 18.8%; with RPMI-8226 leukemia it was 17.3%; in the test with OVCAR-8 ovarian, 79.3%; in the test on OVCAR-5 ovarian, 72.2%; in the test with OVCAR-4 ovarian, 51.2%; in the test on SK-OV-3 ovarian, 63.4%. Also, the growth is 62.9% in the test with IGROV1 ovarian; 67.5% in the test on OVCAR-3 ovarian; 62% in the test with NCI/ADR-RES ovarian; 25.1% in the test with T-47D breast; 67.6% with BT-549 breast; 56.8% in the test with MDA-MB-435 melanoma. The growth in the test on MCF7 breast is 26.2%; in the test on HCT-116 colon it was 31.4%; in the test with HCC-2998 colon, 53.4%; with KM12 colon, 30.2%; with MDA-MB-468 breast, 50.5%.

With `CN1CCc2c(sc3ncnc(N/N=C/c4ccc(Cl)cc4Cl)c23)C1`, the growth was -16.5% (active) in the test on SR leukemia; -9.12% (active) with RPMI-8226 leukemia; 6.87% (active) with OVCAR-8 ovarian; -18.6% (active) with OVCAR-5 ovarian; -40.6% (active) in the test with OVCAR-4 ovarian; 0.686% (active) with SK-OV-3 ovarian. For the same molecule, the growth in the test on IGROV1 ovarian was 30.4%; in the test on OVCAR-3 ovarian, -56.5% (active); with NCI/ADR-RES ovarian, 8.35% (active); in the test on T-47D breast it was 76.9%; with BT-549 breast, -40.2% (active); in the test on MDA-MB-435 melanoma, -23.7% (active). The growth was 3.77% (active) in the test with MCF7 breast; -64.1% (active) with HCT-116 colon; 24.1% in the test with HCC-2998 colon; 24.8% in the test on KM12 colon; -67.5% (active) with MDA-MB-468 breast.

For `CC1CCCCN1CCCNC(=O)N/C(N)=N/c1nc2ccccc2s1` (stereo unspecified), the growth is -17.1% (active) in the test on SR leukemia; 1.48% (active) in the test with RPMI-8226 leukemia; 75.2% in the test on OVCAR-8 ovarian; 38.2% in the test on OVCAR-5 ovarian; 74.9% with OVCAR-4 ovarian; 58.8% with SK-OV-3 ovarian. For the same molecule, the growth with IGROV1 ovarian was 47.9%; in the test with OVCAR-3 ovarian, 72.4%; with NCI/ADR-RES ovarian, 64.1%; in the test with T-47D breast it was 57.2%; with BT-549 breast, 55.6%; with MDA-MB-435 melanoma, -35.2% (active). The growth in the test on MCF7 breast is -9.89% (active); in the test on HCT-116 colon, 16.8%; in the test with HCC-2998 colon it was 47.1%; with KM12 colon it was 48.2%; with MDA-MB-468 breast, 11.2%.

With `N#Cc1cnn(C(=O)c2ccccc2Br)c1NC(=O)c1ccc(Br)cc1Cl`, the growth is 78.2% with SR leukemia; 102% in the test on RPMI-8226 leukemia; 104% with OVCAR-8 ovarian; 102% in the test with OVCAR-5 ovarian; 101% with OVCAR-4 ovarian; 86.7% with SK-OV-3 ovarian. Also, the growth in the test with IGROV1 ovarian was 115%; in the test on OVCAR-3 ovarian, 119%; in the test on NCI/ADR-RES ovarian, 98.7%; with T-47D breast, 97%; with BT-549 breast, 91.1%; with MDA-MB-435 melanoma it was 103%. Besides, the growth was 95.4% in the test with MCF7 breast; 103% with HCT-116 colon; 108% with HCC-2998 colon; 102% in the test on KM12 colon; 94.2% with MDA-MB-468 breast.

With `N#Cc1c(-c2cccc(Cl)c2Cl)cc(-c2ccc3ccccc3c2)[nH]c1=O`, the growth in the test with SR leukemia was 67.4%; in the test on RPMI-8226 leukemia it was 68.3%; in the test with OVCAR-8 ovarian it was 41.5%; with OVCAR-5 ovarian, 77.4%; with OVCAR-4 ovarian, 4.49% (active); in the test with SK-OV-3 ovarian, 99.7%. The growth in the test with IGROV1 ovarian is 65.1%; in the test on OVCAR-3 ovarian, 31.6%; with NCI/ADR-RES ovarian it was 42.4%; in the test with T-47D breast it was 37.6%; in the test on BT-549 breast, -5.5% (active); in the test on MDA-MB-435 melanoma, 94.9%. Further, the growth was 52.9% with MCF7 breast; 2.78% (active) in the test with HCT-116 colon; 75.6% in the test on HCC-2998 colon; 98.4% with KM12 colon; 71.4% in the test with MDA-MB-468 breast.

Consider `C(=C\c1cc(/C=C/c2ccccc2)c2ccccc2n1)/c1ccccc1`, for which the growth is 36.7% with SR leukemia; 25.3% in the test with RPMI-8226 leukemia; 78.4% in the test on OVCAR-8 ovarian; 136% in the test with OVCAR-5 ovarian; 98.6% with OVCAR-4 ovarian; 121% in the test with SK-OV-3 ovarian. For the same molecule, the growth with IGROV1 ovarian was 118%; in the test on OVCAR-3 ovarian, 103%; with NCI/ADR-RES ovarian, 69.7%; in the test on T-47D breast, 78.3%; with BT-549 breast it was 126%; with MDA-MB-435 melanoma, 84.8%. Besides, the growth is 37.3% in the test with MCF7 breast; 17.3% in the test with HCT-116 colon; 101% with HCC-2998 colon; 95.6% with KM12 colon; 107% in the test with MDA-MB-468 breast.
